# Data as given in PubChem BioAssay.
# Several values for one entry are separate records, joined by “and”; a condition that tells them apart may be missing. Equal values may be shown once. For some assays here: Potency and affinity values are given separately. More than one record can exist for a structure, and the calls need not agree. Activity calls are given as the source filed them.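 How the source made its calls, unless noted: active means normalized viability below 100% at a tested concentration; inactive means the rest.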
# Assays:
# [1] = liver-stage malaria parasite growth inhibition, primary screen, cell-based, HepG2, luciferase luminescence, HepG2 viability (AID 624349; in the data active means parasite load remaining mostly below about 12%, no sharp cut-off; inactive means mostly above about 10%;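 further: 100% = mean of DMSO negative control wells on the same plate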); settings: P. berghei liver stage in HepG2, luciferase luminescence, concentration not given here; parasite load remaining: stronger effect = lower value; viability: measured here: HepG2 viability without parasites
# [2] = sensitizers of A549 cells to miR-34 induction, primary screen, imaging, A549 dox-inducible miR-34, nuclei and caspase counts (AID 1347080;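 active means compounds whose cell count with miR-34 switched on is under 0.7 times the count with it off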); settings: A549 miR-34 inducible, Hoechst nuclei count, 48 h
# [3] = inhibitors of Cryptococcus chitosan production, flow cytometry, Cibacron Brilliant Red staining (AID 1347148; call rule not given here;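 further: compound exposure lasted three days at 37 degrees C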); settings: Cryptococcus neoformans chitosan, stronger effect = lower value; at 10 µM unless noted
# [4] = polyglutamine-triggered caspase-3 activation inhibitors, cell-based (AID 1583); settings: polyglutamine-induced caspase-3 activation, cell assay; stronger effect = higher value;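 tested at 10 µM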
# [5] = suppressors of polyQ aggregation in yeast, 75Q-TubU reporter (AID 1593); settings: Yeast 75Q polyglutamine aggregation reporter
# [6] = rescue of polyQ-huntingtin neuronal dysfunction in worms, whole organism, C. elegans mechanosensory neurons, N-terminal huntingtin (AID 1599); settings: touch response, stronger effect = higher value
# [7] = inhibitors of mitochondrial cytochrome c release, biochemical, purified mitochondria (AID 1603); settings: stronger effect = lower value;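 further: mouse liver mitochondria challenged with calcium chloride; signal normalized to the plate average as 100%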
# [8] = inhibitors of polyQ protein aggregation (AID 1604); settings: polyglutamine-induced protein aggregation inhibition assay; stronger effect = higher value; tested at 2.5 µM
# [9] = enhancers of glutamate uptake in motor neurons, MN-1 cell line (AID 1612); settings: MN-1 motor neuron cells, stronger effect = higher value;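 further: tested at 1 µM final; 0% = mean of DMSO vehicle wells on each plate; positive means more glutamate uptake than control and negative means less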
# [10] = suppressors of polyglutamine aggregation in yeast, 75Q-TubH (AID 1616); settings: S. cerevisiae 75Q-TubH polyglutamine aggregation suppression; stronger effect = higher value
# [11] = hESC survival regulators, cell-based (AID 493140; call rule not given here;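 further: cells exposed to compounds for four days before counting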); settings: human embryonic stem cell survival screen; stronger effect = higher value
# [12] = ovarian cancer cell viability with rucaparib, profiling panel, oncology-focused library, rucaparib conditional (AID 1508598); settings: patient-derived ovarian cancer cells, CellTiter-Glo viability, 144 h, stronger effect = lower value
# [13] = survival rescue of mitochondrial mutant cells in low glucose, primary screen, MELAS cybrids, Rieske KO mouse fibroblasts, CellTiter-Glo (AID 1508586;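 active means mean z-score across replicates of 1.96 or higher in either the MELAS or the Rieske mutant cell line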;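 further: z relative to plate mean and SD of compound and empty wells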)
# [14] = viability rescue of complex I mutant cybrids, primary screen, cell-based, galactose medium, ATP luminescence (AID 1645843;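 active means z-score of at least 1.8 in each of two replicates, scored against plate mean and spread of sample wells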;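 further: positive z means more ATP and so rescue of galactose-driven cybrid death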); settings: complex I mutant cybrid cells, 72 h, stronger effect = higher value
# [15] = stronger effect = lower value, cell number ratio, induced over uninduced
# [16] = measured here: relative caspase fold change +Dox/-Dox
# [17] = measured here: total cells with miR-34 induction, stronger effect = lower value
# [18] = measured here: total cells without miR-34 induction
# [19] = MELAS cybrid survival, CellTiter-Glo 48 h, stronger effect = higher value
# [20] = Rieske KO mouse fibroblast survival, CellTiter-Glo 72 h
smiles,measurement,setting,value
CN(C)c1ccc(O)c2c1CC1CC3[C@@H](N(C)C)C(=O)C(C(N)=O)=C(O)[C@]3(O)C(=O)C1=C2O (stereo partly drawn),parasite load remaining,[1],53.7% (inactive)
same,viability,[1],42.6%
same,fold change,[2]; [15],0.679 (active)
same,fold change,[2]; [16],1.3
same,cell count,[2]; [17],3880
same,cell count,[2]; [18],5720
Oc1cc(O)c2c(c1)OC(c1ccc(O)c(O)c1)C(O)C2 (stereo not drawn),parasite load remaining,[1],64.2% (inactive)
same,viability,[1],97%
same,fold change,[2]; [15],0.908 (inactive)
same,fold change,[2]; [16],1.18
same,cell count,[2]; [17],9500
same,cell count,[2]; [18],10500
COC(=O)[C@@H]1CC(=O)O[C@H](C)C/C=C/C=C/[C@H](O)[C@H](C)C[C@H](CC=O)[C@H](OC2O[C@H](C)[C@@H](OC3C[C@@](C)(O)[C@@H](OC(=O)CC(C)C)[C@H](C)O3)[C@H](N(C)C)[C@H]2O)[C@H]1OC (stereo partly drawn),parasite load remaining,[1],340% (inactive)
same,viability,[1],138%
same,fold change,[2]; [15],0.948 (inactive)
same,fold change,[2]; [16],3.35
same,cell count,[2]; [17],11900
same,cell count,[2]; [18],12600
CC1(COc2ccc(C[C@@H]3SC(=O)NC3=O)cc2)CCCCC1,fold fluorescence,[3],5.39 (inactive)
CC(C)(C)NCC(O)COc1cccc2c1CC(O)C(O)C2 (stereo not drawn),parasite load remaining,[1],84.5% (inactive)
same,viability,[1],104%
same,fold change,[2]; [15],0.89 (inactive)
same,fold change,[2]; [16],1.39
same,cell count,[2]; [17],8980
same,cell count,[2]; [18],10100
CO[C@H]1C[C@H](O[C@H]2[C@H](C)[C@@H](OC3O[C@H](C)C[C@H](N(C)C)[C@H]3OC(C)=O)[C@@H](C)C[C@]3(CO3)C(=O)[C@H](C)[C@@H](OC(C)=O)[C@@H](C)[C@@H](C)OC(=O)[C@@H]2C)O[C@@H](C)[C@@H]1OC(C)=O (stereo partly drawn),parasite load remaining,[1],45.4% (inactive) and 43.2% (inactive)
same,viability,[1],71.3% and 92%
same,fold change,[2]; [15],0.885 (inactive)
same,fold change,[2]; [16],2.77
same,cell count,[2]; [17],11900
same,cell count,[2]; [18],13400
C=C1C(=O)O[C@@H]2C3OC3(C)CC/C=C(\C)CC[C@@H]12 (stereo partly drawn),inhibition,[4],14.3%
same,score,[5],0.94
same,rescue above control,[6],8.2
same,cytochrome c release ratio,[7],0.54
same,inhibition of aggregation,[8],93.6%
same,glutamate uptake change,[9],-11%
same,aggregation suppression score,[10],0.572
Nc1ncnc2c1c(I)cn2C1OC(CO)C(O)C1O (stereo not drawn),survival,[11],7.5 (inactive)
CCCCC/C=C\C=C\[C@@H](O)CCCCCCCC(=O)O,survival,[11],108 (inactive)
CC[C@@H](CO)Nc1nc(NCc2ccccc2)c2ncn(C(C)C)c2n1,parasite load remaining,[1],32.6% (inactive)
same,viability,[1],67.3%
N#C/C(=C1/Nc2ccccc2S1)c1ccnc(NCCc2cccnc2)n1,parasite load remaining,[1],18.8% (inactive)
same,viability,[1],85.6%
O=c1c2ccccc2[nH]c(=S)n1CCN1CCC(=C(c2ccc(F)cc2)c2ccc(F)cc2)CC1,parasite load remaining,[1],40.1% (inactive)
same,viability,[1],100%
N#CC[C@@H](C1CCCC1)n1cc(-c2ncnc3[nH]ccc23)cn1,viability,"[12]; at 0.000305 µM, OCI-C5x cells, with rucaparib 10 µM, 100% = cells with rucaparib alone",113% (inactive) and 107% (inactive)
same,viability,"[12]; at 0.000305 µM, OCI-C5x cells, without rucaparib",113% (inactive) and 115% (inactive)
same,viability,"[12]; at 0.000305 µM, OCI-P5x cells, with rucaparib 20 µM, 100% = cells with rucaparib alone",90.3% (active) and 57.2% (active)
same,viability,"[12]; at 0.000305 µM, OCI-P5x cells, without rucaparib",67.6% (active) and 15.7% (active)
same,viability,"[12]; at 0.00122 µM, OCI-C5x cells, with rucaparib 10 µM, 100% = cells with rucaparib alone",104% (inactive) and 71.4% (active)
same,viability,"[12]; at 0.00122 µM, OCI-C5x cells, without rucaparib",116% (inactive) and 58.3% (active)
same,viability,"[12]; at 0.00122 µM, OCI-P5x cells, with rucaparib 20 µM, 100% = cells with rucaparib alone",75.9% (active) and 50.4% (active)
same,viability,"[12]; at 0.00122 µM, OCI-P5x cells, without rucaparib",29.2% (active) and 17% (active)
same,viability,"[12]; at 0.00488 µM, OCI-C5x cells, with rucaparib 10 µM, 100% = cells with rucaparib alone",115% (inactive) and 102% (inactive)
same,viability,"[12]; at 0.00488 µM, OCI-C5x cells, without rucaparib",114% (inactive) and 116% (inactive)
same,viability,"[12]; at 0.00488 µM, OCI-P5x cells, with rucaparib 20 µM, 100% = cells with rucaparib alone",107% (inactive) and 105% (inactive)
same,viability,"[12]; at 0.00488 µM, OCI-P5x cells, without rucaparib",106% (inactive) and 105% (inactive)
same,viability,"[12]; at 0.0195 µM, OCI-C5x cells, with rucaparib 10 µM, 100% = cells with rucaparib alone",109% (inactive) and 100% (inactive)
same,viability,"[12]; at 0.0195 µM, OCI-C5x cells, without rucaparib",99.4% (active) and 104% (inactive)
same,viability,"[12]; at 0.0195 µM, OCI-P5x cells, with rucaparib 20 µM, 100% = cells with rucaparib alone",99.9% (active) and 99.8% (active)
same,viability,"[12]; at 0.0195 µM, OCI-P5x cells, without rucaparib",99.4% (active) and 104% (inactive)
same,viability,"[12]; at 0.0781 µM, OCI-C5x cells, with rucaparib 10 µM, 100% = cells with rucaparib alone",112% (inactive) and 100% (inactive)
same,viability,"[12]; at 0.0781 µM, OCI-C5x cells, without rucaparib",113% (inactive) and 109% (inactive)
same,viability,"[12]; at 0.0781 µM, OCI-P5x cells, with rucaparib 20 µM, 100% = cells with rucaparib alone",100% (inactive) and 96.9% (active)
same,viability,"[12]; at 0.0781 µM, OCI-P5x cells, without rucaparib",101% (inactive) and 102% (inactive)
same,viability,"[12]; at 0.313 µM, OCI-C5x cells, with rucaparib 10 µM, 100% = cells with rucaparib alone",105% (inactive) and 98.1% (active)
same,viability,"[12]; at 0.313 µM, OCI-C5x cells, without rucaparib",106% (inactive) and 111% (inactive)
same,viability,"[12]; at 0.313 µM, OCI-P5x cells, with rucaparib 20 µM, 100% = cells with rucaparib alone",100% (inactive) and 90.7% (active)
same,viability,"[12]; at 0.313 µM, OCI-P5x cells, without rucaparib",96.4% (active) and 98.4% (active)
same,viability,"[12]; at 1.25 µM, OCI-C5x cells, with rucaparib 10 µM, 100% = cells with rucaparib alone",117% (inactive) and 101% (inactive)
same,viability,"[12]; at 1.25 µM, OCI-C5x cells, without rucaparib",108% (inactive) and 109% (inactive)
same,viability,"[12]; at 1.25 µM, OCI-P5x cells, with rucaparib 20 µM, 100% = cells with rucaparib alone",97.5% (active) and 88.1% (active)
same,viability,"[12]; at 1.25 µM, OCI-P5x cells, without rucaparib",96% (active) and 91.3% (active)
same,viability,"[12]; at 5 µM, OCI-C5x cells, with rucaparib 10 µM, 100% = cells with rucaparib alone",133% (inactive) and 122% (inactive)
same,viability,"[12]; at 5 µM, OCI-C5x cells, without rucaparib",115% (inactive) and 130% (inactive)
same,viability,"[12]; at 5 µM, OCI-P5x cells, with rucaparib 20 µM, 100% = cells with rucaparib alone",83.7% (active) and 82.4% (active)
same,viability,"[12]; at 5 µM, OCI-P5x cells, without rucaparib",86.9% (active) and 86.2% (active)
CN1C[C@H](C(=O)N[C@]2(C)O[C@@]3(O)[C@@H]4CCCN4C(=O)[C@H](Cc4ccccc4)N3C2=O)CC2c3cccc4[nH]cc(c34)C[C@H]21 (mixture of isomers),z-score,[13]; [19],0.0487 (inactive)
same,z-score,[13]; [20],0.764
O=C(c1nn(Cc2ccncc2)c2c1CN(Cc1ccsc1)CC2)N1CCCC1,z-score,[13]; [19],-0.1 (inactive)
same,z-score,[13]; [20],0.631
same,z-score,[14],0.36 (inactive)
